Compounds with a hit are over-represented: about 0.71% of the library has one in this group of screens.
Coupling enz: qHTS Assay for Inhibitors of Fructose-1,6-bisphosphate Aldolase from Giardia Lamblia: Coupling assay counterscreen. activity change, negative = inhibition, % at 58.2 µM, hits read low. coupling enzyme system counterscreen, AmpLite Red fluorescence. 290,000 tested, 0.67% active; in the data active means activity change below about -30%
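Fluorescence at 525 nm excitation and 598 nm emission measured inhibition of the coupled detection system without aldolase. Compounds (at 57.5 uM final) were preincubated 10 min at room temperature with coupling enzyme reagent before a 20 min substrate/AmpLite Red step.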
Eya2 phos inh: qHTS Assay for Inhibitors of the Phosphatase Activity of Eya2. Potency, µM (series often up to 76.9 µM), for the others: top-dose activity, negative = inhibition, usual class: inhibitors. recombinant Eya2, OMFP fluorescence dephosphorylation (OMFP is methylfluorescein phosphate). 330,000 tested, 0.006% active; further: potency means the concentration at half of the fitted maximal effect
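Eya2 protein (added as 0.2 uM solution) was preincubated with compound for 10 min at ambient temperature in 50 mM HEPES pH 7.5, 50 mM NaCl, 5 uM MgCl2, 0.05% BSA, 1 mM DTT. OMFP (added at 50 uM) then reacted 10 min; fluorescence read at 485/525 nm.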
GALK inhibitor: qHTS Assay for Inhibitors of Human Galactokinase (GALK) | 270,000 tested, 0.007% active | Purified GALK, Kinase-Glo residual ATP luminescence | Potency, µM (series often up to 57.5 µM), without a hit: top-dose activity change, negative = inhibition, most hits filed as inhibitors | P51570; further: potency means the concentration at half of the fitted maximal effect
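Compounds were pin-transferred into ATP buffer (35 uM final), then GALK plus galactose (5 nM, 100 uM final) was added. After 1 h at room temperature, Kinase-Glo Plus was added and luminescence read after 10 min.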
USP2a inh: qHTS Assay for Inhibitors of Ubiquitin-specific Protease USP2a Using CHOP2 as the Reporter. Potency, µM (top dose mostly 38.3 µM), for inactives: at the highest dose activity change, negative = inhibition, actives largely listed as inhibitors. AID 463254, 2010. USP2 core, Ub-CHOP2 coupled fluorogenic reporter, 485/531. Ubiquitin carboxyl-terminal hydrolase 2 (Homo sapiens), O75604. 330,000 tested, 0.01% active;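 further: potency means the concentration at half of the fitted maximal effect; plate controls were DMSO wells for no effect and full inhibition by NEM control for full effect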
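Cell-free coupled assay: 10nM USP2 core preincubated 30min RT with compound in Tris-HCl pH 8.0/CaCl2/CHAPS buffer, then 25nM Ub-CHOP2 and 25nM reporter substrate; fluorescence (Ex 485/Em 531) read after 60min RT, normalized to NEM inhibition, concentration-response curves fitted.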
PI4K2A block: qHTS for small molecular inhibitors of PI4K2A. purified PI4K2A, ADP-Glo luminescence, 1 h; hits give low values. AID 1346378, 2018. activity change, negative = inhibition, % at 76.9 µM. 420,000 tested, 0.13% active. Phosphatidylinositol 4-kinase type 2-alpha (Homo sapiens), Q9BTU6; in the data active means activity change below about -50%; inconclusive means mostly about -30% to -49%;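 further: -100% = wells without enzyme as full effect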
Target sequence (Q9BTU6 whole entry, looked up): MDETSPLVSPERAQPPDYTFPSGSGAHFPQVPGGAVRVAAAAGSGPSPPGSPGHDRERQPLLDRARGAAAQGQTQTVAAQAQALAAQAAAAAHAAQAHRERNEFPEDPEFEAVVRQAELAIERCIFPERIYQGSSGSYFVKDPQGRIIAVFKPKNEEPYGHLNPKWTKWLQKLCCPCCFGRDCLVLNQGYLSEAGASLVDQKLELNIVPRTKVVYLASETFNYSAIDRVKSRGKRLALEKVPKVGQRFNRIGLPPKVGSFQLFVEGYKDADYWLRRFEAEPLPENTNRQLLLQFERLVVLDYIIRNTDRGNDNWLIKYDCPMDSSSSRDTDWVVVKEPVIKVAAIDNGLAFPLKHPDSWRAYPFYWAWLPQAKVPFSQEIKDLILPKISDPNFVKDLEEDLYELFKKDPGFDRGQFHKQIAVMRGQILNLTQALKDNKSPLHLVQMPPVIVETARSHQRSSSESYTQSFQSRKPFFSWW
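Compounds are screened against recombinant PI4K2A using PI as substrate and ATP, the latter dispensed at 300 microM. Reactions run one hour at ambient temperature before ADP-Glo detection; full inhibition defined by wells lacking enzyme.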
USP1-UAF1 inh: Inhibitors of USP1/UAF1: Primary Screen; Ubiquitin carboxyl-terminal hydrolase 1 (Homo sapiens), O94782; recombinant USP1/UAF1, Ub-Rhodamine cleavage fluorescence; Potency, µM (titrated, usually from 57.1 µM), without a hit: top-dose activity change, negative = inhibition, usual class: inhibitors; 390,000 tested, 0.23% active; further: potency means the concentration at half of the fitted maximal effect; nearly all actives have a fitted effect of over 60% in size
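USP1/UAF1 complex (1 nM) preincubated 15 min at room temperature with compound, then Ub-Rho substrate (150 nM final) added. Kinetic fluorescence at 480/540 nm over 6 reads at 60 s intervals; 50 mM HEPES pH 7.8, 0.5 mM EDTA, 0.1 mg/ml BSA, 1 mM TCEP, 0.01% Tween-20.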
* marks the source's active call; other numbers are inactive results; i = inactive; ? = inconclusive; . = no result shown; ! = not confirmed by another sample. Unless noted, the call rests on the fitted dose curve; in most records, active means well fitted curve in the direction sought with a large enough effect; inconclusive means small, poorly fitted or top-dose-only effect, or another doubt; inactive means no such curve, though single readings can be large; an effect the other way counts as inactive or inconclusive. Unless noted, on the % scale 0 is the no-effect control and ±100 the full control effect.

SMILES | Coupling enz | Eya2 phos inh | GALK inhibitor | USP2a inh | PI4K2A block | USP1-UAF1 inh
N#C/C(=C/c1ccc(N2CCCCC2)o1)C(=O)Nc1ccc2ccccc2c1 | -0.2 | ? | -0.3% | 29.4% | 0.2 | 34.4%
COc1ccccc1OCCCn1cc(C#N)c2ccccc21 | -32.1* | 18.5% | -2.5% | 0.8% | 8.9 | -6.4%
COc1ccccc1/C=N/NC(=O)CO | -1.7 | -6.2% | 0.3% | 0.1% | 0.9 | -19.3%
CCN(CC)CCNc1cc(C)nc2c1C(=O)C(=O)C=C2N1CCCCC1 | -64.1* | -2.5% | 0.9% | -0.1% | 0.5 | -15.8%
COc1cc(-c2coc3cc(OC)c(OC)c(OC)c3c2=O)cc(OC)c1OC | 0.0 | . | . | . | . | .
CC(=O)N(C1=C(N2CCOCC2)C(=O)c2ccccc2C1=O)c1ccc(C(=O)O)cc1 | -53.7* | 11.3% | 1.4% | 0.5% | -29.0 | ?
COc1cc2c(cc1OC)-c1c(OC)c(OC)cc3ccnc(c13)C2=O | -34.5*! | 6.9% | . | -1.6% | 3.3 | -33.0%
COc1ccc(-c2nnc(SCC(=O)Nc3ccc(S(=O)(=O)Nc4nccs4)cc3)n2-c2ccc(OC)cc2)cc1 | . | . | . | . | -6.4 | .
O=C(O)CCCNc1cc(N2CCN(C(=O)c3ccco3)CC2)c2noc3c2c1C(=O)c1ccccc1-3 | -18.3 | -5.9% | 14.3% | 8.5% | ? | 28.2µM*
Cc1cc(-c2ccc(NS(=O)(=O)c3ccccc3)c(C)c2)ccc1NS(=O)(=O)c1ccccc1 | . | . | . | . | 1.2 | 12.2%
COc1cccc2c1C(=O)c1c(O)c3c(c(O)c1C2=O)CC(O)(C(C)=O)CC3OC1CC(O)C(O)C(C)O1 (centres undefined) | . | . | . | . | -10.3 | 25.1µM*
CC(=O)N(C)C1=C(N2CCOCC2)C(=O)c2ccccc2C1=O | -56.1* | 0.3% | 0.8% | 1.4% | -23.0 | ?
CCCSc1oc(-c2ccco2)nc1S(=O)(=O)c1ccc(C)cc1 | 0.1 | -12.4% | 4.5% | -1.6% | -2.1 | -20.5%
COC(=O)NC(/C(C(=O)OC)=C(\C)NCc1ccccc1)c1cccs1 (centres undefined) | -0.7 | . | . | . | . | .
COc1cccc(/C=N/NC(=O)c2cccc3ccccc23)c1 | -0.9 | -8.4% | -0.8% | -0.7% | -0.5 | -8.2%
CN1CCc2c(n(CC(O)CN(CCO)CCO)c3ccccc23)C1=O (centres undefined) | -50.6* | ? | -2.9% | 0.4% | 5.3 | -16.8%
COc1ccc(CN2C=C3C(=O)C(C)(OC(=O)C4CCCC4)C(=O)C=C3C=C2c2ccsc2)cc1 (centres undefined) | -4.4 | -6.7% | -0.7% | 8.1% | -2.8 | -16.0%
CCOC(=O)c1c(-c2ccc(C)cc2)csc1NC(=O)/C(C#N)=C/c1ccc(O)c(OC)c1 | 4.0 | 14.7% | 0.1% | 7.4% | -3.9 | ?
CN(C)c1cccc2c1c(NC(=O)Nc1ccccc1)nn2C | -31.0* | 12.7% | . | 8.6% | -18.4 | ?
CCOC(=O)C1=C(C)NC(=O)NC1c1ccc(OCC(=O)Nc2ccccc2)c(OC)c1 (centres undefined) | -2.4 | -34.0% | 0.4% | 0.6% | -4.7 | -25.4%
c1coc(-c2nnc(-c3ccco3)nn2)c1 | -44.4* | -15.0% | 3.2% | -0.3% | ? | 25.1µM*
COCCn1c(SCC(=O)Nc2nnc(C)s2)nnc1-c1cc2ccccc2cc1O | -43.6* | 21.4% | -1.6% | -1.4% | -4.6 | -3.1%
COC(=O)NC(c1ccco1)C(C(C)=O)C(=O)OC (centres undefined) | 0.5 | . | . | . | . | .
CCOC(=O)/C(=C\C=C1/Sc2cc(OCC)c(OCC)cc2N1CC)C(C)=O | -8.1 | ? | 2.4% | ? | -14.7 | 25.1µM*
CCN1/C(=N\N)c2cccc3cccc1c23 | -47.0* | -10.6% | 3.4% | -1.7% | -7.3 | -12.2%
SMILES | Coupling enz | Eya2 phos inh | GALK inhibitor | USP2a inh | PI4K2A block | USP1-UAF1 inh
Cc1ccc(NC(=O)/C(=C/C=C/c2ccccc2)NC(=O)c2ccccc2)cc1 | 4.0 | -6.0% | -4.2% | -0.3% | -4.1 | -14.0%
CCCC(=O)Nc1ccc2c(c1)nc(CN1CCN(C(=O)OCC)CC1)n2C(C)C | . | . | . | . | -0.3 | -8.8%
COc1ccc(C2C(C(=O)c3cccs3)=C(O)C(=O)N2c2nncs2)cc1 (centres undefined) | 8.6 | 21.5% | -3.2% | 5.8% | 4.2 | 2µM*
Cc1ccc(Cn2c(=O)n(-c3ccc(C)c(C)c3)c(=O)c3c(C)c(C)sc32)cc1 | . | . | . | . | -4.2 | -18.8%
Cc1ccc2c(c1)C(O)(c1c(C)[nH]c3ccccc13)C(=O)N2 (centres undefined) | -34.6* | -1.1% | 0.3% | -17.9% | 4.3 | -21.4%
CC1c2ccccc2CN1NC(=O)c1ccc(Cl)c(S(N)(=O)=O)c1 (centres undefined) | . | . | . | . | 0.7 | .
C=C(C[C@]1(C(=O)OC)CC2(CC=C(C)C)C(=O)C(C(=O)CC(C)C)=C(O)C(CC=C(C)C)(C1)C2=O)C(=O)OC (some centres undefined) | 2.9 | . | . | . | . | .
CCOC(=O)c1c(NC(=O)/C=C\C(=O)O)sc(C)c1-c1ccccc1 | 16.7 | 3.9% | -14.0% | 0.4% | 9.6 | -3.9%
N#CC1=C2SCN(C3CCCCC3)CN2C(=O)CC1c1ccc(Cl)cc1 (centres undefined) | . | . | . | . | 1.4 | -22.2%
CCCCC(O)/C=C(C)/C=C/C=C/C(=O)N1CCCC1=O (centres undefined) | . | . | . | . | -0.9 | .
Cc1ccc2c(c1C)-c1c(ccc(C)c1C)C(=O)C2=O | . | . | . | . | -3.4 | 8.91µM*
CCCCN(CC)c1nc(N)c(C#N)c(CC#N)c1C#N | -34.7* | 4.8% | 0.1% | 1.0% | 8.3 | ?
Nc1nnc2c(n1)CCCC2 | -30.2* | 6.9% | -2.9% | 2.1% | -16.4 | 15.8µM*
COc1cc(C(=O)ON=C2C=C(C)C(=O)C(C)=C2)cc(OC)c1OC | -25.6 | 1.5% | -0.2% | 1.2% | 10.2 | -4.7%
CC1(C)Cc2ccccc2C2=NNC(=O)C2=N1 | -56.8* | -13.0% | -0.1% | 0.1% | ? | ?
OCCCCCNc1ncnc2ccccc12 | -0.6 | 0.9% | 1.3% | 4.5% | -0.8 | -22.1%
Cc1onc(-c2ccccc2)c1C(=O)N/N=C/c1ccccc1OC(C)C | . | -7.9% | -7.8% | 0.4% | 2.9 | -21.5%
CCc1cccc2c(C(C)c3ccccc3O)c[nH]c12 (centres undefined) | . | . | . | . | -2.1 | .
Cc1ccc(NS(=O)(=O)c2ccc(Br)s2)nc1 | -36.8* | -2.4% | 2.5% | 0.6% | 0.8 | -21.3%

From PubChem BioAssay
